mHTT CaM bind: mutant huntingtin-calmodulin interaction inhibitors – biochemical, AlphaScreen, primary screen; P42858; AlphaScreen His-mHTT/GST-CaM binding, luminescence; inhibition, % at 15 µM; actives 3.6% (n = 190,000); AID 1671202, 2021;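 further: 0% = both proteins with DMSO and 100% = one protein alone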
Pf apPOL block: Pf-apPOL inhibitors, biochemical, fluorescence. Plasmodium falciparum apicoplast DNA polymerase (apPOL). Recombinant Pf-apPOL, molecular beacon fluorescence, 1.5 h. inhibition, % at 10 µM. actives 0.25% (n = 210,000)
An asterisk follows results filed as active; x = not tested or not shown. This excerpt belongs to a sample that is enriched for hits. No stated cut-off is given here; in the data, active means inhibition above about 50%; inactive means the rest.

SMILES	mHTT CaM bind	Pf apPOL block
Brc1cccc(CN2CCC(N3CCCCCC3)CC2)c1	-2	70*
O=C(Nc1cc(Cl)cc(Cl)c1)N1CCCN(Cc2ccccc2)CC1	x	-11
CC1=C(/C=C/c2ccc(Cl)cc2Cl)C(=O)c2ccccc2C1=O	68*	-6
O=C(c1cccs1)N1CCCC(c2ccnc(Nc3ccccc3)n2)C1 (stereo unspecified)	61*	0
O=C(Sc1nc2ccccc2o1)c1cccc(Cl)c1	-1	-4
Cn1c(=O)n(C)c2cc(N=Cc3cc(Br)ccc3O)ccc21	-2	-4
Cc1ccc(-c2nc(C(=O)NCc3ccccc3Cl)cs2)n1C	59*	0
O=C(c1ccc(N2CCNC(c3ccccc3)C2)nc1)N1CCN(c2ccccn2)CC1 (stereo unspecified)	6	-2
COc1cccc2sc(N(C)CC(=O)N3CCc4ccccc43)nc12	-10	-3
COc1c(C(=O)N2CCCC2)sc2ccc(Cl)cc12	0	-1
COc1cc(O)c(CN2CCCC2)c2oc(-c3ccccc3)cc(=O)c12	3	0
O=C(Nc1cccc(F)c1)c1cc(S(=O)(=O)NCCc2ccccc2)ccc1F	6	-4
CC(C)C(=O)N(C)CC(=O)N1N=C(c2ccc(F)cc2)CC1c1ccccc1 (stereo unspecified)	17	-3
CCN(CC)CCC(c1ccc(N(C)C)cc1)c1c(OC)cc(OC)c2c(-c3ccccc3)cc(=O)oc12 (stereo unspecified)	100*	-6
COc1cc(/C=C2\C(=O)ON=C2C)cc(Cl)c1OCc1ccc(C)cc1	95*	0
Cc1ccccc1OCC(=O)Nc1cc(Oc2cncc(Cl)c2)cc([N+](=O)[O-])c1	9	4
O=C(NCc1ccc(F)cc1Cl)C1CCCN(c2nccc3sccc23)C1 (stereo unspecified)	-1	5
CCOc1ccc(C2CC(=O)Nc3n[nH]c(C)c32)cc1OC (stereo unspecified)	5	-4
Cn1nc(C(=O)NCc2ccc(Cl)cc2)c2c1CCN(C(=O)Cc1ccccc1)C2	95*	2
CC1=C(C(=O)Nc2ccc(C)cn2)C(c2ccc(C)cc2)C2=C(CCCC2=O)N1 (stereo unspecified)	9	0
O=c1nc(SCc2ccccc2)c2c(n1CC1CCCO1)CCC2 (stereo unspecified)	11	-4
CCCC(=O)N1CCCC(c2ccnc(Nc3ccc(F)cc3)n2)C1 (stereo unspecified)	2	-4
N#CC(N=Cc1ccc(Cl)cc1)=C(C#N)NC(=O)Nc1ccc(OC(F)(F)F)cc1	x	-7
CC(C)C[C@@H](CO)N(Cc1ccccc1)S(=O)(=O)N(Cc1ccccc1)[C@H](CO)CC(C)C	93*	-2
O=[N+]([O-])c1cccc(/C=C/c2nc(C=Nc3ccc(O)cc3)c(O)o2)c1	50*	5
SMILES	mHTT CaM bind	Pf apPOL block
COc1cc(O)c(C(CCN2CCCCC2)c2ccc(N(C)C)cc2)c(OC)c1 (stereo unspecified)	30	-7
O=Cc1ccc(OCc2cccc(C(=O)O)c2)c(Cl)c1	2	-6
COc1ccc(CN2CCC(C(=O)NCc3ccccc3Cl)CC2)c(OC)c1	-1	-5
O=C(CNc1ccccc1Cl)c1ccccc1	100*	1
CC[C@H]1C(c2ccc(F)cc2)=NN(c2ccccc2)[C@@H]1CO	-58	-6
O=[N+]([O-])c1ccc(OC2=C(c3ccccc3)N3CCN=C3S2)cc1	33	-2
CCOc1ccc(-c2csc(-c3cc4cc(OC)ccc4oc3=O)n2)cc1	-12	-3
O=C(NCC1CCCO1)c1cc2n(n1)C(C(F)(F)F)CC(c1ccc(Cl)c(Cl)c1)N2 (stereo unspecified)	54*	-8
COc1cc(/C=C2/SC(=Nc3cc(C)cc(C)c3)NC2=O)ccc1O	30	4
O=C(Nc1ccc(-c2nc3ncccc3o2)cc1)c1cccc(Br)c1	19	1
Cn1nnnc1SCC(=O)NCCn1nc(-c2ccc(F)cc2)ccc1=O	-13	-4
C=CCNC(=O)c1cc2c(=O)n3ccccc3nc2n(C(C)C)c1=N	10	6
COc1ccc(CNc2ccccc2SC)cc1Br	-31	1
CC(=O)NC(c1ccc(C)cc1)c1cc([N+](=O)[O-])c2cccnc2c1O (stereo unspecified)	100*	-7
COc1cccc(CNC(=O)C2(C)CCCN(S(=O)(=O)c3ccc(Cl)s3)C2)c1 (stereo unspecified)	-2	-2
COc1ccc(OC)c(/C=C2/N=C(c3ccc(Cl)cc3)OC2=O)c1	14	-3
CC1=C(C(=O)Nc2ccc(C)cc2)C2(CCC(C)CC2)OC1=O (stereo unspecified)	7	0
CCOc1ccc(NC(=O)C(c2ccccc2)c2ccccc2)c([N+](=O)[O-])c1	50*	-8
CCc1nnc(NC(=O)c2ccc(S(=O)(=O)N(C)C)cc2)o1	24	-4
COc1cc2c(cc1/C=C1\NC(=O)N(Cc3ccc(F)cc3)C1=O)OCO2	-4	-9
C=CCc1cccc(C=NNC(N)=S)c1O	94*	56*
CCCn1c(-c2ccc(S(=O)(=O)N3CCOCC3)cc2)csc1=Nc1ccccc1	18	-8
O=C(NCc1ccccc1)/C(=C\c1ccc2c(c1)OCO2)NC(=O)c1ccccc1Cl	5	-2
Cc1nnc(NC(=O)C2CC(=O)N(CCc3c[nH]c4ccc(Cl)cc34)C2)s1 (stereo unspecified)	12	0
COc1ccc(-n2nc3c(c2NC(C)=O)CSC3)cc1	20	-3
SMILES	mHTT CaM bind	Pf apPOL block
COc1ccccc1-c1cc(-c2cc(Cl)ccc2O)n[nH]1	30	-5
CCOc1cc(-c2cccs2)cc(=O)c2c(C)oc(C)c12	55*	-5
Cc1ccccc1-c1cc(-c2ccccc2O)n[nH]1	52*	-4
O=C(Nc1cccc(-c2nc3ncccc3o2)c1)c1cc(Br)ccc1Cl	5	5
COc1cc(Cl)c(C)cc1-n1ccn(CC(=O)c2ccc(F)cc2)c(=O)c1=O	-5	-4
CCCCCC(=O)Nc1ncc2c(n1)CC(c1cc(OC)c(OC)c(OC)c1)CC2=O (stereo unspecified)	0	82*
Cc1ccccc1CNC(=O)c1csc(-c2ccc(C)n2C)n1	82*	2
CNC(=O)C1CCCN1C(=O)Nc1ccccc1C (stereo unspecified)	-4	-2
Cc1ccccc1Cn1cnc2c1c(=O)n(C1CC1)c(=O)n2-c1cccc(F)c1	-4	-4
O=C(Nc1ccc(Nc2ccccc2)cc1)c1ccccc1I	70*	-8
O=C1C(Nc2cccc(O)c2)=C(N2CCCCC2)C(=O)c2ccccc21	36	-4
COC(=O)c1ccc(C(=O)Nc2ccccc2S(C)(=O)=O)cc1	0	8
O=C(Nc1cnc(N2CCCCC2)nc1)c1ccc(Br)o1	-6	-2
COc1cccc(-c2noc(C3CCCN3C(=O)Nc3ccccc3F)n2)c1 (stereo unspecified)	-3	-1
Cc1ccc(OCCn2c(SCC(N)=O)nc3ccccc32)cc1	17	2
Cc1ccc(Cl)cc1N(C)C(=O)C1CCN(c2cc(=O)n(C)c(=O)n2C)CC1	50*	-3
CN1CCc2cc(C(CNC(=O)c3cccs3)N3CCOCC3)ccc21 (stereo unspecified)	95*	-19
CSc1cccc(C(=O)N(CCn2cccn2)c2nc3c(Cl)cccc3s2)c1	100*	-5
O=C1OC(c2ccc(F)cc2)=N/C1=C\c1ccc(F)cc1	-4	-4
CC(C)(C)NC(=O)C1=CCN(C(=O)NC(C)(C)C)CC1	11	-1
